Results from PubChem BioAssay AID1159580 (chemical genetic matrix, 2015).
Out of some 5,500 compounds screened, about 2,000 (36%) were called active. About 18% were inconclusive and are not listed. No stated cut-off is given here; in the data, active means normalized growth mostly below about 0.91 (no sharp cut-off); inconclusive means no clear call, values can overlap the other calls; inactive means mostly above about 0.92. The list shows a part of the results.

Assay: chemical genetic growth profiling, strain panel (AID 1159580);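 further: tested at 20 µM; growth read once vehicle control cultures reached saturation at 30 °C; 1 = growth at the plate median or of vehicle wells; lower values mean less growth of the strain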
Conditions: S. cerevisiae deletion strains, growth OD
[1] = locus YHR030C, strain SLT2, hits give low values
[2] = locus YHR079C, strain IRE1, hits give low values
[3] = locus YJL095W, strain BCK1, hits give low values
[4] = locus YJR066W, strain TOR1, hits give low values
[5] = locus YLR113W, strain HOG1, hits give low values
[6] = locus YNL183C, strain NPR1, hits give low values
[7] = locus YOR231W, strain MKK1, hits give low values
[8] = locus YPL256C, strain CLN2, hits give low values

Measured: normalized growth

OC[C@@H](O)[C@@H](O)[C@H](O)[C@@H](O)CO
inactive: [1] 0.986 | [2] 0.96 | [3] 0.992 | [4] 0.946 | [5] 0.989 | [6] 0.947 | [7] 0.989 | [8] 1.01

CCCc1cc(C(N)=S)ccn1
inactive: locus YAL021C, strain ccr4, hits give low values 0.966 | locus YAL026C, strain drs2, hits give low values 0.982 | locus YAL030W, strain snc1, hits give low values 0.985 | locus YBL061C, strain skt5, hits give low values 0.975 | locus YBR009C, strain hhf1, hits give low values 0.939 | locus YBR023C, strain chs3, hits give low values 0.963 | locus YBR171W, strain sec66, hits give low values 0.955 | locus YBR231C, strain swc5, hits give low values 0.981 | locus YBR279W, strain paf1, hits give low values 0.97 | locus YCL011C, strain gbp2, hits give low values 0.974 | locus YCL016C, strain dcc1, hits give low values 0.985 | locus YCL069W, strain vba3, hits give low values 0.963 | locus YCR088W, strain abp1, hits give low values 0.966 | locus YDL005C, strain med2, hits give low values 0.959 | locus YDL040C, strain nat1, hits give low values 0.964 | locus YDR001C, strain nth1, hits give low values 0.971 | locus YDR069C, strain doa4, hits give low values 0.95 | locus YDR137W, strain rgp1, hits give low values 0.976 | locus YDR159W, strain sac3, hits give low values 0.89 | locus YDR195W, strain ref2 0.976 | locus YDR297W, strain sur2, hits give low values 0.975 | locus YDR334W, strain swr1, hits give low values 0.929 | locus YDR335W, strain msn5, hits give low values 0.961 | locus YDR392W, strain spt3, hits give low values 0.886 | locus YEL003W, strain gim4, hits give low values 0.972 | locus YEL037C, strain rad23, hits give low values 0.964 | locus YEL061C, strain CIN8 (second series), hits give low values 0.96 | locus YER015W, strain faa2, hits give low values 0.978 | locus YER016W, strain bim1, hits give low values 0.988 | locus YER111C, strain swi4, hits give low values 0.988 | locus YER155C, strain BEM2 (second series), hits give low values 0.958 | locus YFR010W, strain ubp6, hits give low values 0.948 | locus YGL167C, strain pmr1, hits give low values 0.939 | locus YGL173C, strain kem1, hits give low values 0.966 | locus YGL227W, strain vid30, hits give low values 0.974 | locus YGL240W, strain doc1, hits give low values 0.953 | locus YGL253W, strain hxk2, hits give low values 0.952 | locus YHR013C, strain ard1, hits give low values 0.954 | locus YHR027C, strain rpn1, hits give low values 0.967 | [1] 1.01 | [2] 1.02 | locus YHR142W, strain chs7, hits give low values 0.981 | locus YJL092W, strain hpr5, hits give low values 0.971 | locus YJL095W, strain BCK1 (second series), hits give low values 0.978 | [3] 1.02 | locus YJL115W, strain asf1, hits give low values 0.948 | locus YJL129C, strain trk1, hits give low values 0.981 | locus YJL154C, strain vps35, hits give low values 0.96 | locus YJL164C, strain tpk1, hits give low values 0.971 | locus YJL166W, strain qcr8, hits give low values 0.95 | [4] 0.925 | locus YKL160W, strain elf1, hits give low values 0.989 | locus YKR026C, strain gcn3, hits give low values 0.942 | locus YKR091W, strain srl3, hits give low values 0.96 | locus YLL001W, strain dnm1, hits give low values 0.954 | locus YLL026W, hits give low values 0.985 | locus YLL041C, strain sdh2, hits give low values 0.964 | locus YLR027C, strain aat2, hits give low values 0.98 | [5] 0.997 | locus YLR221C, strain rsa3, hits give low values 0.956 | locus YLR258W, strain gsy2, hits give low values 0.966 | locus YLR262C, strain YPT6 (second series), hits give low values 0.943 | locus YLR320W, strain mms22, hits give low values 0.937 | locus YLR342W, strain FKS1, hits give low values 0.981 | locus YLR357W, strain rsc2, hits give low values 0.888 | locus YLR370C, strain arc18, hits give low values 0.955 | locus YLR384C, strain iki3, hits give low values 0.971 | locus YML120C, strain ndi1, hits give low values 0.964 | locus YMR058W, strain fet3, hits give low values 0.981 | locus YMR125W, strain sto1, hits give low values 0.918 | locus YMR129W, hits give low values 0.961 | locus YMR205C, strain PFK2, hits give low values 0.955 | locus YMR231W, strain pep5, hits give low values 0.967 | locus YNL071W, strain lat1, hits give low values 0.958 | [6] 0.942 | locus YNL209W, strain ssb2, hits give low values 0.955 | locus YNL248C, strain rpa49, hits give low values 0.925 | locus YNL322C, strain KRE1 (second series), hits give low values 0.966 | locus YNR049C, strain mso1, hits give low values 0.948 | locus YOR001W, strain rrp6, hits give low values 0.938 | locus YOR070C, strain gyp1, hits give low values 0.98 | locus YOR080W, strain dia2, hits give low values 0.942 | locus YOR083W, strain WHI5, hits give low values 0.946 | locus YOR106W, strain vam3, hits give low values 0.983 | [7] 1 | locus YOR265W, strain rbl2, hits give low values 0.978 | locus YOR270C, strain vph1, hits give low values 0.931 | locus YOR290C, strain snf2, hits give low values 0.989 | locus YPL051W, strain arl3, hits give low values 0.989 | locus YPL078C, strain atp4, hits give low values 0.991 | locus YPL106C, strain sse1, hits give low values 0.956 | locus YPL240C, strain hsp82, hits give low values 0.976 | [8] 1.01
